# Source: PubChem
# In the library only some 11% were active in any assay of this set; here they are far more common.
# HPGD block: qHTS Assay for Inhibitors of HPGD (15-Hydroxyprostaglandin Dehydrogenase); purified HPGD, NADH fluorescence kinetic, PGE2 substrate; Potency, µM, without a hit: top-dose activity change, negative = inhibition, hits mostly inhibitors; actives 4.3% (n = 150,000); 15-hydroxyprostaglandin dehydrogenase [NAD(+)] (Homo sapiens), P15428; further: potency means the concentration at half of the fitted maximal effect
# Target sequence (P15428 whole entry, looked up): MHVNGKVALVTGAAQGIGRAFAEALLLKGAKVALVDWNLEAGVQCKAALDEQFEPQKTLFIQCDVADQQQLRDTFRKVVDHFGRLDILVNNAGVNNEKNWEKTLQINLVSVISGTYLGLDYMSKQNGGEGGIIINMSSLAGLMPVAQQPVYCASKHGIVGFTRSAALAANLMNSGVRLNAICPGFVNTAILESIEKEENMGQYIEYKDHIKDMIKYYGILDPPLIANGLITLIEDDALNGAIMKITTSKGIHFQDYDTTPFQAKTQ
#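 NADH formation kinetics: reaction with 30 uM PGE2 and 1 mM NAD+ (final), 20 nM enzyme, Tris-HCl pH 8 with Tween 20, after 15 min compound preincubation at room temperature. Fluorescence change, last versus first of five reads.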
# ALDH1A1 block: qHTS Assay for Inhibitors of Aldehyde Dehydrogenase 1 (ALDH1A1) | Aldehyde dehydrogenase 1A1 (Homo sapiens), P00352 | Purified ALDH1A1, NADH fluorescence, propionaldehyde substrate | Potency, µM (highest dose often 75.3 µM), for the others: at the top dose activity, negative = inhibition, most hits filed as inhibitors | actives 7.3% (n = 220,000) | AID 1030, 2008;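 further: potency means the concentration at half of the fitted maximal effect; plate controls were no enzyme wells and a reference inhibitor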
# Target sequence (P00352 whole entry, looked up): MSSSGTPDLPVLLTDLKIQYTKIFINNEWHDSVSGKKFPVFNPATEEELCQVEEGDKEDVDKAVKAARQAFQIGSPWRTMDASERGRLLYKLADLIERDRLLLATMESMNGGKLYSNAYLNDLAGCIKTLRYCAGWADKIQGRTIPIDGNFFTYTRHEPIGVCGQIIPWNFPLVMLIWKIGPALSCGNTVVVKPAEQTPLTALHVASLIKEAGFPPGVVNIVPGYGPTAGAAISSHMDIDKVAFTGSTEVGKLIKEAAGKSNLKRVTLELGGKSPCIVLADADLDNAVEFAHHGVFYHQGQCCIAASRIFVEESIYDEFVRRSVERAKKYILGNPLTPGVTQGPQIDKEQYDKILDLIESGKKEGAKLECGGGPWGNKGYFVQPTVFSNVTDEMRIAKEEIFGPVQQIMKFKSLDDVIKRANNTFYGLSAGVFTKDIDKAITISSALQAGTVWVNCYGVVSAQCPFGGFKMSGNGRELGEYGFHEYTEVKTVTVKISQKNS
# IMPase inh: qHTS Assay for Identifying the Cell-Membrane Permeable IMPase Inhibitors. Inositol monophosphatase 1 (Rattus norvegicus), P97697. CHO-M1 cells, IP1 accumulation, HTRF TR-FRET ratio. inhibition (IP1 accumulation), % at 46.1 µM. 120,000 tested, under 10 active. AID 901, 2007; active means well fitted curve in the direction sought with a large enough effect in the signal ratio, not every such curve was filed as active; inconclusive means small, poorly fitted or top-dose-only effect, or a change in a side signal; inactive means no such curve, though single readings can be large or run the other way; the % refers to the signal ratio;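 further: cells stimulated with carbachol in lithium chloride buffer; plate controls were DMSO basal wells for no effect and reference inhibitor wells for full effect; higher means more IMPase inhibition seen as more IP1 and lower FRET ratio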
#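 Carbachol-driven Gq signalling in CHO-M1 cells (2000/well) generates IP1. Compounds that block IMPase raise IP1 and so reduce the FRET signal from Eu-anti-IP1 and d2-IP1 after a 10 min room-temperature lysis.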
# IMPase Li inh: qHTS Assay for Identifying the Cell-Membrane Permeable IMPase Inhibitors: Potentiation with Lithium | actives 0.35% (n = 210,000) | Potency, µM (highest dose often 59.4 µM), inactives show at the top dose activity, negative = IMPase inhibition, most hits filed as inhibitors | AID 1457, 2008 | CHO-M1 cells, IP1 TR-FRET (IP-One), carbachol + lithium; active means well fitted curve in the direction sought with a large enough effect; inconclusive means small, poorly fitted or top-dose-only effect, or another doubt; inactive means no such curve, though single readings can be large; an effect the other way counts as inactive or inconclusive;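 further: IP1 builds up when IMPase is blocked and the TR-FRET signal falls; potency means the concentration at half of the fitted maximal effect; plate controls were basal vehicle for no effect and high inhibitor control for full effect; nearly all actives have a fitted effect of over 50% in size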
#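 Readout is a homogeneous TR-FRET IP1 immunoassay (Ex 320, Em 665 and 620), where raised cytosolic IP1 lowers signal. Cells were CHO-M1 treated 30 min at 37C with test compounds plus a little lithium; AC50 values came from Hill-equation fitting.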
# NPSR antag: qHTS Assay for Antagonists of the Neuropeptide S Receptor: cAMP Signal Transduction. Potency, µM (doses to about 38.3 µM), without a hit: at the top dose activity change, negative = inhibition, most hits filed as inhibitors. AID 1461, 2008. CHO-NPSR cells, cAMP TR-FRET, antagonist mode. actives 1% (n = 220,000). Q6W5P4; active means well fitted curve in the direction sought with a large enough effect; inconclusive means small, poorly fitted or top-dose-only effect, or another doubt; inactive means no such curve, though single readings can be large; an effect the other way counts as inactive or inconclusive; further: potency means the concentration at half of the fitted maximal effect; nearly all actives have a fitted effect of over 50% in size
# PNC assembly inh: High Content Assay for Compounds that inhibit the Assembly of the Perinucleolar Compartment. PC3M PTB-GFP, PNC prevalence imaging, 16 h; stronger effect = lower value. activity change (PNC), negative = inhibition, % at 10 µM. actives 3.1% (n = 140,000). AID 2417, 2010;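 active means readout at or below -70, meaning at least 70% loss of cells showing the perinucleolar compartment, a nuclear body marking cancer cells; inconclusive means readout between -30 and a set limit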;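 further: plate controls were DMSO wells for no effect and camptothecin positive control wells for full effect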
#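 PC3M cells stably expressing PTB-GFP, 750–1000 cells/well, treated 16 h at 37 °C with compound (23 nl of library stock), in duplicate. After paraformaldehyde fixation and Hoechst stain, imaged at 20x; PNC prevalence scored by image analysis.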
# Starred values were filed as active, the others as inactive; ? = inconclusive; nt = not tested or not shown; [ ] = remark or other dose. Unless noted, the call rests on the fitted dose curve; in most records, active means well fitted inhibition curve with a large enough effect (not every such curve was filed as active); inconclusive means small, poorly fitted or top-dose-only effect, or another doubt; inactive means no such curve, though single readings can be large or run the other way. Unless noted, on the % scale 0 is the no-effect control and ±100 the full control effect.
SMILES,HPGD block,ALDH1A1 block,IMPase inh,IMPase Li inh,NPSR antag,PNC assembly inh
NC(=O)C1(N2CCCCC2)CCN(CC(=O)Nc2ccccc2-c2ccccc2)CC1,-1%,4µM*,?,20%[38.3 µM],6%[46.1 µM],?
O=C(OCC(=O)N1CCN(c2ccccc2)CC1)c1ccccn1,-2%,0%,-14,-3%[38.3 µM],-10%[46.1 µM],-6
Cc1nc(SCC(=O)NCCc2ccccc2)c2oc3ccccc3c2n1,-20%,-1%,0,6.3µM*,?,-100*
CCc1nnc(NC(=O)CSc2ccc(-c3ccc(F)cc3)nn2)s1,nt,-3%,nt,-10%,-9%,nt
COC(=O)c1ccc(C2/C(=C(/O)c3ccc(OC)cc3)C(=O)C(=O)N2Cc2ccco2)cc1 (stereo not given),-11%,18µM*,5,?,-11%[46.1 µM],-5
O=C(NCCCN1CCCC1=O)C1CCCO1 (stereo not given),nt,10%,nt,10%,15%,nt
O=C1c2ccccc2C(=O)N1CSc1nnc2c3ccccc3n(CCc3ccccc3)c2n1,-11%,18µM*,4,40%[38.3 µM],-8%[46.1 µM],-20
CCOc1cc(-c2cc(-c3ccc(N)cc3)nc(N)c2C#N)ccc1O,?,?,-24,-28%[38.3 µM],-9%[46.1 µM],66
CCOC(=O)c1ccc(NC(=S)N2CCCC(C(=O)OCC)C2)cc1 (stereo not given),nt,-2%,nt,6%,-12%,nt
Cc1cc2c(cc1C)-c1nnnn1C(C)(C)C2,-4%,7.1µM*,4,23%[38.3 µM],0%[46.1 µM],12
Cc1cc(C)c2c3c(sc2n1)C(=O)N(c1ccccc1C)CC(=O)N3,nt,nt,nt,nt,10%,nt
O=C(c1ccc(-c2cccc(Cl)c2)o1)N1CCN(c2ccc([N+](=O)[O-])cc2)CC1,-14%,?,-8,8%,-8%,-28
Cc1ccc(NC(=O)CN2C(=O)S/C(=C\c3ccc(-c4cccc(C(=O)O)c4C)o3)C2=O)cc1,10µM*,?,-3,17%[38.3 µM],6%[46.1 µM],-5
CCCCC(=O)OCC(=O)c1[nH]c(C)c(C(=O)OCC)c1C,-6%,9%,-2,24%[38.3 µM],-4%[46.1 µM],5
COc1ccccc1/C=C\C=N\n1c(-c2ccc(Cl)cc2)n[nH]c1=S,13µM*,35µM*,nt,7%,-8%,28
COc1cc(-c2nnc3n(CCc4ccccc4)c(=O)c4ccccc4n23)cc(OC)c1OC,-27%,0.22µM*,nt,2%,-2%,?
COc1nc(NCC(C)C)nc(Oc2ccc(OCc3ccccc3)nn2)n1,-5%,-9%,-2,18%[38.3 µM],-11%[46.1 µM],64
CCOC(=O)C1C(=O)OC2(CCCCC2)C1C(=O)OCC (stereo not given),-12%,?,-7,17%[38.3 µM],5%[46.1 µM],?
CCCc1cc(Nc2ccccc2OCC)n2ncnc2n1,7.1µM*,10%,8,-14%[38.3 µM],-8%[46.1 µM],10
O=C(O)/C=C/C(=O)Nc1ccc(-c2ccccc2)cc1,nt,3.2µM*,nt,-4%,1%,nt
OC1COC(OCC2OC(OCc3ccccc3)C(O)C(O)C2O)C(O)C1O (stereo not given),nt,3%,nt,2%,-24%,nt
C=CCn1c(Cc2nc3ccc(Cl)cc3[nH]2)n[nH]c1=S,?,10µM*,7,16%[38.3 µM],-10%[46.1 µM],?
CCCCCc1nnc(NC(=O)Cn2cnc3ccccc3c2=O)s1,-5%,1%,1,-1%,10%[46.1 µM],-111*
O=C(C1CC(c2ccc(F)cc2)=NO1)N1CCc2ccccc2C1 (stereo not given),20µM*,-10%,1,-11%[38.3 µM],-5%[46.1 µM],28
O=C(O)C/C=C(\NC(=O)OCc1ccccc1)C(=O)OCc1ccccc1,nt,0.28µM*,nt,9%,8%,nt
SMILES,HPGD block,ALDH1A1 block,IMPase inh,IMPase Li inh,NPSR antag,PNC assembly inh
COC(=O)CC1C(=O)NCCN1C(=O)CSc1nnc(Nc2ccc(OC)cc2)s1 (stereo not given),?,25µM*,3,26%[38.3 µM],-3%[46.1 µM],31
C(=N\Nc1ccccn1)/c1c[nH]c2ccccc12,nt,nt,nt,nt,-7%,nt
COc1cccc(NC=C2C(=O)OC(C)(C)OC2=O)c1,-8%,10µM*,-1,8%[38.3 µM],-8%[46.1 µM],-17
NC(=S)N=Nc1c(O)n(CCCl)c2ccc(Br)cc12,nt,7%,nt,nt,?,nt
CCN(C(=O)COC(=O)c1ccc(Cl)cc1N)C1CCCCC1,nt,?,nt,6%,-21%,nt
Cc1cc2nc(-c3ccc(SCC(=O)NC(C)C)nc3)[nH]c2cc1C,nt,?,nt,3%,-18%,nt
O=Cc1ccc(-n2nncc2-c2ccc([N+](=O)[O-])cc2)cc1,nt,13µM*,nt,11%,-12%,nt
CCNC(=S)N1CCN(CCN2C(=O)c3cccc4cccc(c34)C2=O)CC1,nt,4%,nt,-6%,-41%,nt
N#Cc1cc(-c2cccc(Cl)c2)c[nH]c1=O,-19%,-7%,4[1.84 µM],2%[38.3 µM],-3%[46.1 µM],-92*
CCOC(=O)Cn1c(=O)n(Cc2ccco2)c(=O)c2ccc(C(=O)NC3CCCC3)cc21,-4%,7.9µM*,3,0%[38.3 µM],-14%[46.1 µM],-15
O=S(=O)(c1ccc(Cl)cc1)N1CCN=C1SCc1cccc(Cl)c1,-11%,-3%,nt,19%,-33%,23
COc1ccc2cnn(CCOc3cc(C)ccc3C(C)C)c(=O)c2c1OC,-16%,-4%,nt,6%,-40%,-113*
COc1ccc(OC)c(C2NC(=S)NC3=C2N2CCC3CC2)c1 (stereo not given),nt,2%,nt,-1%,-14%,nt
CCC(Sc1nc2cc3c(cc2c(=O)n1Cc1ccco1)OCO3)C(=O)NCCOC (stereo not given),-5%,2.2µM*,0,3%[38.3 µM],-18%[46.1 µM],-24
CCCc1nnc(NC(=O)c2c(O)c3c([nH]c2=O)CCCC3)s1,-11%,9%,-2,-12%[38.3 µM],-8%[46.1 µM],-114*
COc1ccc(C2C(C(=O)N3CCN(c4ccccn4)CC3)CCC(=O)N2c2cc(OC)c(OC)c(OC)c2)cc1 (stereo not given),nt,1%,nt,-4%,3%,nt
COC(=O)C1=C(C)N(CCc2c[nH]c3ccc(OC)cc23)C(=O)C1,nt,18µM*,nt,23%,10%,nt
Cn1c(C(=O)OC(C(=O)NCC2CCCO2)c2cccnc2)cc2sccc21 (stereo not given),nt,-7%,nt,1%,-10%,nt
O=C(c1ccc(Cl)cc1)c1ccc(OCC(=O)N2CCOCC2)cc1,28µM*,?,-8,35%[38.3 µM],2%[46.1 µM],35
O=C(NC(=S)Nc1ccc(CN2CCOCC2)cc1)c1ccco1,nt,?,nt,nt,-3%,nt
Cc1cc(C(=O)CSc2nnc(-c3ccccc3F)o2)c(C)n1Cc1cccs1,-7%,1%,9,-17%[38.3 µM],-25%[46.1 µM],?
Cc1cccn2cc(-c3cc4ccccc4oc3=O)nc12,nt,?,nt,-9%,-2%,nt
